# Rows were chosen to be rich in hits. Some 11% of all compounds tested hit in one or more screens of this group.
# BAZ2B inh: blocks human BAZ2B. Potency, µM (highest dose often 114 µM), inactives show at the highest dose activity change, negative = inhibition, usual class: inhibitors. Q9UIF8. AID 504333. AlphaScreen BAZ2B-H3K14Ac peptide displacement. 4.4% of 360,000 active; note: potency is the fitted concentration of half-maximal effect; % is set by controls: 0 for no effect and ±100 for the full control effect; nearly all actives have a fitted effect of over 60% in size
#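 Compounds, titrated to a top concentration of 110 uM, were incubated 30 min at room temperature with preformed BAZ2B/acetyl-K14 H3 peptide complex (50 nM each). Proximity signal was measured by AlphaScreen after 20 min with beads.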
# G9a block: blocks human histone lysine methyltransferase G9a. Q96KQ7. G9a H3K9 monomethylation, AlphaScreen, 2 h. Potency, µM (top dose mostly 102 µM), for inactives: at the top dose activity, negative = inhibition, actives largely listed as inhibitors. 8.8% of 350,000 active. AID 504332; note: potency is the fitted concentration of half-maximal effect; % is set by controls: 0 for no effect and ±100 for the full control effect; nearly all actives have a fitted effect of over 75% in size
#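 Chemiluminescent proximity detection of H3K9 monomethylation, read after 10 min bead incubation in the dark. Reaction: 20 nM G9a, 500 nM biotin-H3K9 peptide, 20 uM SAM cofactor, 2 h, room temperature, following 15 min enzyme-compound preincubation.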
# HP1b binding inh: blocks HP1-beta chromodomain binding to methylated histone tails. 0.56% of 390,000 active. AID 540317. AlphaScreen HP1-beta / biotin-H3K9me3 peptide binding. Potency, µM (top dose mostly 114 µM), without a hit: top-dose activity change, negative = inhibition, hits mostly inhibitors; note: potency is the fitted concentration of half-maximal effect; nearly all actives have a fitted effect of over 70% in size
# Target sequence (P83916 whole entry, looked up): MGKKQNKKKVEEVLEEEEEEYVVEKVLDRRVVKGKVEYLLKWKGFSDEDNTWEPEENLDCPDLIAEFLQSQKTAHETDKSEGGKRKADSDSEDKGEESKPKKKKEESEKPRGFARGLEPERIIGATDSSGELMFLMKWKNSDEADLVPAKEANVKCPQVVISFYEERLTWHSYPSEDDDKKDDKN
#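 Compound inhibition of the preformed complex between 50 nM HP1-beta and 50 nM biotinylated H3K9me3 peptide was read by AlphaScreen. Buffer was PBS pH 7.4 with 0.01% Tween-20. Incubations ran 30 min at room temperature, with 10 ug/mL donor/acceptor beads.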
# L3MBTL1 block: blocks human L3MBTL1. Potency, µM (highest dose often 57.1 µM), inactives show at the highest dose activity, negative = inhibition, usual class: inhibitors. Q9Y468. AlphaScreen L3MBTL1–H3K9me1 peptide binding. 0.66% of 230,000 active; note: potency is the fitted concentration of half-maximal effect; % is set by controls: 0 for no effect and ±100 for the full control effect; nearly all actives have a fitted effect of over 60% in size
#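 L3MBTL1 (50 nM) pre-complexed 30 min with biotinylated H3(1-15)K9me1 peptide (75 nM), then compounds added for 30 min at room temperature; AlphaScreen streptavidin donor/nickel chelate acceptor beads (10 ug/mL final) read after 30 min dark incubation.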
# JMJD2A Tudor: blocks the human JMJD2A Tudor domain; O75164; Potency, µM (titrated, usually from 114 µM), without a hit: top-dose activity change, negative = inhibition, usual class: inhibitors; 4.4% of 390,000 active; AlphaScreen JMJD2A-Tudor / H3K4me3 peptide binding; AID 504339; note: potency is the fitted concentration of half-maximal effect; % is set by controls: 0 for no effect and ±100 for the full control effect; nearly all actives have a fitted effect of over 50% in size
# PI5P4K alpha inh: blocks human PI5P4K alpha kinase activity; 1.2% of 330,000 active; PI5P4Kalpha enzyme, ADP-Glo luminescence, 60 min; active compounds read low; AID 652105; P48426; max response, %; active = max response of -50% or lower; inconclusive = between -30% and -50%; inactive = -30% or higher; note: value at the top dose of about 77 µM; % is set by controls: 0 for no effect and ±100 for the full control effect
# Target sequence (P48426 whole entry, looked up): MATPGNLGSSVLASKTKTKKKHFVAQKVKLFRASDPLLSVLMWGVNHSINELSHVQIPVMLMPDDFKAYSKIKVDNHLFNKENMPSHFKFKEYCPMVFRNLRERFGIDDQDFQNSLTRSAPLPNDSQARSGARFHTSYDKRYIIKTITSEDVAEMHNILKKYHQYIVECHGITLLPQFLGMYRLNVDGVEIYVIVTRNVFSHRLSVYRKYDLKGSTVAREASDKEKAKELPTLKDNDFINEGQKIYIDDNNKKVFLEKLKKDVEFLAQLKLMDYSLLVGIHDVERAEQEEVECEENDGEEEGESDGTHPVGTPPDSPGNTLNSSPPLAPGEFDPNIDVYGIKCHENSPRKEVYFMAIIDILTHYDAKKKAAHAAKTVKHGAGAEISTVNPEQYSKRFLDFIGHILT
#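 PI5P4Kalpha ADP-Glo assay; 5 microM ATP final; 60 min RT reaction; HEPES pH 7.4/EGTA/CHAPS, 5% DMSO; controls lacking substrate or enzyme; luminescent end-point.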
# * hit, by the source's call; ? = inconclusive; / = no result given; ! = not active in a repeat; [ ] = dose if it differs, or a comment. Unless noted, calls come from the whole dose curve; as a rule, active = well fitted inhibition curve with a large enough effect; inconclusive = small, poorly fitted or top-dose-only effect; inactive = no such curve, though single readings can be large or run the other way.
SMILES,BAZ2B inh,G9a block,HP1b binding inh,L3MBTL1 block,JMJD2A Tudor,PI5P4K alpha inh
Cc1cccc(NC(=O)C2C3C=CC(C4CC34)C2C(=O)O)c1 (stereo not drawn),10.2%,?,23.8%,-20.0%,-7.4%,-6.5
COc1cc(-c2ccno2)ccc1S(=O)(=O)N1CCN(c2cccc(Cl)c2)CC1,-15.1%,2.5%[59 µM],27.0%,/,-17.0%,/
Cn1ncc(Cl)c1C(=O)N/N=C/c1cccc(OC2CSC2)c1,79.4µM*,0.6%,37.4%,-1.4%,-18.8%,3.6
CN(Cc1ccon1)C(=O)CC1C(=O)NCCN1CC(C)(C)C (stereo not drawn),-6.1%,44.7µM*,44.2%,0.7%,-9.8%[11.4 µM],5.3
COc1ccccc1-c1cc2nc(C)c(CCC(=O)NCc3ccco3)c(C)n2n1,-8.8%,50.1µM*,13.0%,-3.5%,?,-9.7
CCc1nnc(NC(=O)CSc2nccn2Cc2ccccc2)s1,-10.1%,4.2%[59 µM],6.6%[57 µM],/,-28.2%,/
COc1ccccc1NC(=O)CCC(=O)Nc1cc(OC)c(NC(=O)c2cccs2)cc1OC,1.0%,-7.7%,-4.8%,/,79.4µM*,6.8
COc1ccc(NC(=O)COC(=O)c2c(NC(C)=O)sc(C)c2C)cc1,/,/,/,/,/,-16.8
CCN(CC)C(c1ccc(C)cc1)c1nnnn1C1CCCCC1 (stereo not drawn),7.4%,3.9%[59 µM],25.6%,-0.1%,-30.6%,/
Cc1ccc(NC(=S)NNC(=O)c2nn(C)cc2Cl)cc1,18.0%[57.1 µM],35.5µM*,24.9%,6.5%,-9.1%,-10.3
Cc1cccc(C(=O)NCC(=O)OCC(=O)c2ccc3ccccc3c2)c1,/,/,21.0%[57 µM],/,-16.2%[57.1 µM],/
C=CCC1=C/C(=C\c2c(N)n3nc(CC(=O)N4CCCC4)sc3nc2=O)C=C(OC)C1=O,79.4µM*,20.1%[0.0925 µM],41.7%,/,-2.3%,-1.2
O=C1/C(=C/c2cccs2)SC(=S)N1NS(=O)(=O)c1ccccc1,?,?,20.1%,-13.5%,?,-72.8*
Cc1ccccc1Cn1c(=O)n(CCCCC(=O)NCCc2ccccc2)c(=O)c2ccccc21,-0.6%,-2.2%[59 µM],38.3%,/,-8.2%,/
O=C(c1ccco1)[C@@H]1[C@@H]2C(=O)N(c3ccc(Br)cc3)C(=O)[C@@H]2C2c3ccccc3C=CN21 (stereo partly drawn),?,-1.7%[2.33 µM],-21.2%,-11.7%,?,-24.4
O=C(NCCc1ccccc1)C1CC(=O)N(c2ccc3c(c2)OCCO3)C1 (stereo not drawn),6.4%,-7.3%,16.6%,2.3%,-11.0%,-3.5
Cc1ccc(OCCC(=O)OCC(=O)NC(=O)NC2CCCCC2)cc1,11.6%,7.8%,26.8%,-6.8%,-6.2%,19.2
Cc1c(Cl)c(C(=O)NNC(=S)Nc2ccc(F)cc2)nn1C,12.9%,/,34.7%,4.3%,-9.0%,1.6
CCOC(=O)c1cccc(NC(=O)C2Cc3ccccc3N2C(=O)c2ccccc2)c1 (stereo not drawn),-6.0%,25.1%[59 µM],15.5%,/,-17.9%,/
COc1cccc(Nc2n[nH]c(=S)s2)c1,?,1.41µM*,?,-3.4%,3.16µM*,-81.7*
Nc1nc(N2CCN(C(=O)c3ccco3)CC2)nc2ccccc12,6.7%,?,53.5%,-1.6%,3.1%[57.1 µM],0.2
COc1cc(/C=C/c2nc3cc(Cl)ccc3c(=O)n2-c2cccc(C(F)(F)F)c2)cc(OC)c1OC,0.5%,3.9%[59 µM],26.6%,/,-11.9%,/
CC(C)(C)OC(=O)N1CCC(c2c(C(=O)NCCN3CCCC3)cnn2-c2ccc(Cl)cc2)CC1,11.3%[57.1 µM],-7.5%[59 µM],11.0%,/,-14.2%,/
CN1CCN(Cc2c(O)ccc3occ(C(=O)c4ccccc4)c23)CC1,-3.8%,-9.1%[59 µM],7.9%,-9.8%,-15.5%,0.4
CCC(COC(=O)c1ccccc1)Oc1cc(NCc2ccccc2)c2ncn(C(C)C)c2c1 (stereo not drawn),/,/,-20.9%,?,44.7µM*,-2.2
SMILES,BAZ2B inh,G9a block,HP1b binding inh,L3MBTL1 block,JMJD2A Tudor,PI5P4K alpha inh
Cc1cccc(NNC(N)=S)c1,?,39.8µM*,-15.6%,-14.2%,-18.9%,3.5
CC1CCN(c2nc3c(c(=O)n(C)c(=O)n3C)n2Cc2ccccc2)CC1,-19.3%,?,1.8%,-0.5%,-15.7%,/
O=C(O)/C(=C/c1ccco1)NC(=O)c1ccccc1,-30.3%,44.7µM*,-3.3%,?,?,-9.9
O=C(NCc1ccccn1)C1(C(F)(F)F)C/C(=C\CCO)CCCO1 (stereo not drawn),/,/,33.5%,/,28.2µM*!,-3.6
Cc1nn(CC(=O)NCc2ccc(F)cc2)c2ccccc12,-31.5%,-44.9%[59 µM],1.5%,/,-21.2%,/
CC(=O)N1CCc2cc(S(=O)(=O)CCC(=O)Nc3ccccc3F)ccc21,-23.3%,?,-18.7%,/,50.1µM*,-9.6
CCCCOc1ccc(CNC(=O)c2ccc(NC(=O)N3CCSc4ncccc43)cc2)cc1,-17.4%,-0.2%[59 µM],6.4%,/,-6.9%,/
CCCCOC(=O)c1ccc(Nc2nc3ccccc3c3nnc(C)n23)cc1,-12.8%,-3.6%[59 µM],23.4%,/,-6.9%,/
CN1CCN(C(CNC(=O)C(=O)Nc2ccc(Cl)cc2)c2cccnc2)CC1 (stereo not drawn),-8.4%,-7.5%[59 µM],32.1%,/,-23.4%,/
COC(=O)Nc1sc2c(c1C(N)=O)CCC(C)C2 (stereo not drawn),-20.4%,14.1µM*,10.0%,2.2%,-22.6%,-10.2
CS(=O)(=O)c1nc(S(=O)(=O)c2ccc(Cl)cc2)c(NCc2ccccn2)s1,15.0%,39.8µM*,26.2%,/,-16.2%,-4.3
Cc1ccc(CCNC(=O)CCc2cn(Cc3ccccc3C)c3ccccc23)cc1,-14.0%,-10.9%[59 µM],32.8%,/,-2.2%,/
COc1ccc(S(=O)(=O)N2CCN(CC(=O)c3ccc(O)c(O)c3)CC2)cc1,-37.8%,28.2µM*,16.2%,/,?,5.5
Cc1ccc(/C=c2\sc3nc(-c4ccccc4Br)nn3c2=O)o1,50.1µM*,3.55µM*,0.7%,/,50.1µM*,?
c1ccc(-[n+]2nc(Nc3cccc4ccccc34)sc2-c2c3ccccc3cc3ccccc23)cc1,3.55µM*,25.8%[2.33 µM],?,?,2.51µM*,-16.2
